From PubChem BioAssay AID1159580 (chemical genetic matrix, 2015)
Values joined by “and” are separate entries in the source; they are usually repeats but may differ in a detail not shown here. Equal entries are not always repeated. Among all 5,500 compounds or so, about 2,000 (36%) were called active. Inconclusive results (about 18%) are left out. Cut-off read from the data, not from the text of the source: active = normalized growth mostly below about 0.91 (no sharp cut-off); inconclusive = no clear call, values can overlap the other calls; inactive = mostly above about 0.92. The list shows a part of the results.

Assay: chemical genetic growth profiling, strain panel (AID 1159580);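 note: tested at 20 µM; growth read once vehicle control cultures reached saturation at 30 °C; 1 = growth at the plate median or of vehicle wells; lower values mean less growth of the strain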
Settings: S. cerevisiae deletion strains, growth OD

Measured: normalized growth

CCCCc1nc(Cl)c(CO)n1Cc1ccc(-c2ccccc2-c2nn[nH]n2)cc1
inactive: locus YAL013W, strain DEP1, hits give low values 1.01 | locus YAL021C, strain ccr4, hits give low values 0.992 | locus YAL026C, strain drs2, hits give low values 0.99 | locus YAL030W, strain snc1, hits give low values 0.974 | locus YBL061C, strain skt5, hits give low values 0.99 | locus YBR009C, strain hhf1, hits give low values 0.993 | locus YBR021W, strain FUR4, hits give low values 1.01 | locus YBR023C, strain chs3, hits give low values 0.981 | locus YBR171W, strain sec66, hits give low values 0.994 | locus YBR229C, strain ROT2, hits give low values 1.01 | locus YBR231C, strain swc5, hits give low values 0.968 | locus YBR279W, strain paf1, hits give low values 0.986 | locus YCL011C, strain gbp2, hits give low values 0.984 | locus YCL016C, strain dcc1, hits give low values 0.983 | locus YCL029C, strain bik1, hits give low values 1.01 | locus YCL061C, strain MRC1, hits give low values 0.989 | locus YCL069W, strain vba3, hits give low values 0.985 | locus YCR088W, strain abp1, hits give low values 0.976 | locus YDL005C, strain med2, hits give low values 0.977 | locus YDL035C, strain GPR1, hits give low values 1.02 | locus YDL040C, strain nat1, hits give low values 0.971 | locus YDL074C, strain BRE1, hits give low values 1.03 | locus YDL101C, strain DUN1, hits give low values 1.01 | locus YDL134C, strain PPH21, hits give low values 1.01 | locus YDL185W, strain tfp1, hits give low values 1 | locus YDL192W, strain arf1, hits give low values 1 | locus YDR001C, strain nth1, hits give low values 0.992 | locus YDR069C, strain doa4, hits give low values 0.975 | locus YDR101C, strain arx1, hits give low values 0.996 | locus YDR137W, strain rgp1, hits give low values 0.986 | locus YDR150W, strain NUM1, hits give low values 1.01 | locus YDR159W, strain sac3, hits give low values 0.943 | locus YDR162C, strain NBP2, hits give low values 1.01 | locus YDR195W, strain ref2 0.93 | locus YDR297W, strain sur2, hits give low values 0.993 | locus YDR318W, strain mcm21, hits give low values 1.01 | locus YDR334W, strain swr1, hits give low values 0.966 | locus YDR335W, strain msn5, hits give low values 0.992 | locus YDR388W, hits give low values 1 | locus YDR392W, strain spt3, hits give low values 1 | locus YDR502C, strain sam2, hits give low values 0.997 | locus YEL003W, strain gim4, hits give low values 1.01 | locus YEL037C, strain rad23, hits give low values 0.985 | locus YEL061C, strain CIN8 (second series), hits give low values 0.982 | locus YEL061C, strain CIN8, hits give low values 1.01 | locus YER015W, strain faa2, hits give low values 0.996 | locus YER016W, strain bim1, hits give low values 0.976 | locus YER110C, hits give low values 1 | locus YER111C, strain swi4, hits give low values 0.967 | locus YER155C, strain BEM2 (second series), hits give low values 0.968 | locus YER155C, strain BEM2, hits give low values 0.973 | locus YER167W, strain BCK2, hits give low values 1.01 | locus YFR010W, strain ubp6, hits give low values 0.985 | locus YGL078C, strain dbp3, hits give low values 0.995 | locus YGL086W, strain mad1, hits give low values 0.993 | locus YGL167C, strain pmr1, hits give low values 0.978 | locus YGL173C, strain kem1, hits give low values 0.986 | locus YGL227W, strain vid30, hits give low values 0.982 | locus YGL240W, strain doc1, hits give low values 0.981 | locus YGL248W, strain PDE1, hits give low values 1.01 | locus YGL253W, strain hxk2, hits give low values 0.985 | locus YGR078C, strain PAC10, hits give low values 1.02 | locus YGR135W, strain pre9, hits give low values 0.998 | locus YGR229C, strain SMI1, hits give low values 1.01 | locus YGR252W, strain gcn5, hits give low values 1 | locus YHR013C, strain ard1, hits give low values 1.01 | locus YHR027C, strain rpn1, hits give low values 1 | locus YHR030C, strain SLT2, hits give low values 1.01 and 0.941 | locus YHR079C, strain IRE1 (second series), hits give low values 0.995 | locus YHR079C, strain IRE1, hits give low values 0.969 | locus YHR094C, strain hxt1, hits give low values 0.992 | locus YHR129C, strain ARP1, hits give low values 1.01 | locus YHR142W, strain chs7, hits give low values 0.986 | locus YHR200W, strain rpn10, hits give low values 0.999 | locus YIL066C, strain RNR3, hits give low values 1.01 | locus YIL073C, strain SPO22, hits give low values 1.08 | locus YIL125W, strain kgd1, hits give low values 0.994 | locus YIR030C, strain dcg1, hits give low values 0.995 | locus YJL092W, strain hpr5, hits give low values 1 | locus YJL095W, strain BCK1 (second series), hits give low values 0.985 | locus YJL095W, strain BCK1, hits give low values 1.02 and 0.998 | locus YJL115W, strain asf1, hits give low values 0.994 | locus YJL129C, strain trk1, hits give low values 0.963 | locus YJL134W, strain LCB3, hits give low values 1 | locus YJL154C, strain vps35, hits give low values 0.969 | locus YJL164C, strain tpk1, hits give low values 1 | locus YJL166W, strain qcr8, hits give low values 0.98 | locus YJL168C, strain set2, hits give low values 0.996 | locus YJL187C, strain SWE1 (second series), hits give low values 1.01 | locus YJL187C, strain SWE1, hits give low values 0.981 | locus YJR043C, strain POL32, hits give low values 1.02 | locus YJR066W, strain TOR1, hits give low values 0.987
